According to PubChem BioAssay AID1851 (National Center for Advancing Translational Sciences (NCATS), 2009):
About 5,700 (36%) of roughly 16,000 compounds were called active. Inconclusive results (about 24%) are left out. This is one part of the list. Unmarked numbers belong to inactive results. Calls come from the whole dose curve; as a rule, active = well fitted curve in the direction sought with a large enough effect; inconclusive = small, poorly fitted or top-dose-only effect, or effect the other way; inactive = no such curve, though single readings can be large or run the other way.

target: Cytochrome P450 1A2 (Homo sapiens) (UniProt P05177); assay: Cytochrome panel assay with activity outcomes; details: recombinant CYP, pro-luciferin dealkylation, luminescence, p450-cyp1a2; series mostly up to 57.1 µM
Sequence (P05177 whole entry, looked up): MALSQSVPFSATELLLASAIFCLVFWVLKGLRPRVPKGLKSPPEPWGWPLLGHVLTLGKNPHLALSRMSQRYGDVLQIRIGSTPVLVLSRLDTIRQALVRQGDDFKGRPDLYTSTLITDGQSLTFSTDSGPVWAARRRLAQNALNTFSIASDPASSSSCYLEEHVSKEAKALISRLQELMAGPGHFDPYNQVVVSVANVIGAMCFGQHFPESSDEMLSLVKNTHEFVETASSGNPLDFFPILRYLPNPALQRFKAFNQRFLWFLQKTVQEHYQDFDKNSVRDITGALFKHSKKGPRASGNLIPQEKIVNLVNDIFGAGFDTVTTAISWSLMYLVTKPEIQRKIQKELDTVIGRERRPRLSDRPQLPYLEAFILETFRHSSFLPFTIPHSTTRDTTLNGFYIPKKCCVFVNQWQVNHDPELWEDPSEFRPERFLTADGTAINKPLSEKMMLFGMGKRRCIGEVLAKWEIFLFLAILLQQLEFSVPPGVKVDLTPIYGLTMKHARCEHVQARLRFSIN
% is set by controls: 0 for no effect and ±100 for the full control effect.

| SMILES | AC50 | activity, negative = inhibition |
| --- | --- | --- |
| C[C@@H](CCCCC(=O)Nc1ccc(C(F)(F)F)cc1)NCCc1cnc[nH]1 | inactive | – |
| C/C(=C\c1ccco1)C1C(C#N)=C(N)Oc2n[nH]c(-c3ccccc3)c21 (centres undefined) | 0.2 µM (active) | – |
| COC(=O)N1CCC[C@@]2(CCN(c3ncccn3)C2)C1 | inactive | – |
| Oc1cc2c(cc1O)CN(C(=S)NCCc1ccc(Cl)cc1)CCC2 | 20 µM (active) | – |
| CCC(=O)N[C@@H]1CCc2cccc(OC)c2C1 | 12.6 µM (active) | – |
| CCOC(=O)CCN1C(=O)[C@H]2[C@H]3[C@H](O)[C@H](O)C/C(=N/OCc4ccccc4)[C@@H]3CC[C@@H]2C1=O | – | 4.94% [at 11.4 µM] |
| Cc1cc(C(=O)CSc2nnc(-c3ccccc3)o2)c(C)n1CC1COc2ccccc2O1 (centres undefined) | inactive | – |
| CCC1OC23CCCCC2C(C#N)(C(=N)O3)C1(C#N)C#N (centres undefined) | inactive | – |
| COc1ccc(CNc2cc(-c3ccoc3)ncn2)c(OC)c1 | 15.8 µM (active) | – |
| CCOC(=O)Cc1csc(NC(=O)c2ccc(Cl)nc2)n1 | 10 µM (active) | – |
| O=C(Nc1ccc2nc(-c3ccc(Br)o3)[nH]c2c1)c1ccco1 | 3.55 µM (active) | – |
| O=c1onc(-c2cccs2)n1Cc1ccccc1 | 2.24 µM (active) | – |
| O=C(Nc1ccccc1N1CCOCC1)c1cnccn1 | 4.47 µM (active) | – |
| O=[N+]([O-])c1ccc2c(c1)S(=O)c1ccccc1-2 (centres undefined) | 0.2 µM (active) | – |
| COc1ccc(-n2c(=O)c(C)nc3cncnc32)cc1 | inactive | – |
| COCCCNC(=O)C1CC(=O)N(Cc2ccc(OC)cc2)C1 (centres undefined) | inactive | – |
| O=C(Nc1ccc(Cl)cc1)NC1CCCCC1 | inactive | – |
| CC(C)(C)NC(=O)C(Cc1ccccc1)NS(=O)(=O)c1ccc2c(c1)CCC(=O)N2 (centres undefined) | inactive | – |
| Cc1nc2cnc(N3CCN(C)CC3)nc2n(Cc2ccc(F)cc2)c1=O | inactive | – |
| CCOc1ccc2nc(C)cc(Nc3ccc4c(c3)OCCO4)c2c1 | 4.47 µM (active) | – |
| Nc1ncnc2c1ncn2[C@@H]1O[C@@H](C(=O)NC2CC2)[C@H](O)[C@@H]1O | inactive | – |
| COc1ccc(NC(=O)c2cccs2)c([N+](=O)[O-])c1 | 3.16 µM (active) | – |
| Clc1cccc(N/N=C/c2ccc(N3CCOCC3)cc2)c1 | 2.51 µM (active) | – |
| CC(=O)Nc1ccc(S(=O)(=O)N2CCN(c3nc(NC4CCCC4)c4ccccc4n3)CC2)cc1 | inactive | – |
| c1ccc(Nc2ncnc3ccc(-c4ccoc4)cc23)cc1 | 1.58 µM (active) | – |

| SMILES | AC50 | activity, negative = inhibition |
| --- | --- | --- |
| O=C(NCCc1ccccn1)c1cc(C(=O)C2CCCCC2)c[nH]1 | 14.1 µM (active) | – |
| CN(Cc1cnc2nc(N)nc(N)c2n1)c1ccc(C(=O)N[C@H](CCC(=O)O)C(=O)O)cc1 | inactive | – |
| CCOC(=O)C1=C(c2ccccc2)N=c2s/c(=C\c3ccc(O)cc3)c(=O)n2C1c1cccs1 (centres undefined) | inactive | – |
| CCOC(=O)c1c(C)nc2c(c1-c1ccccc1)C(=O)CC(C)(C)C2 | 14.1 µM (active) | – |
| CCNC(=O)C/C(C)=N/NC(=O)C12CC3CC(CC(C3)C1)C2 | inactive | – |
| Cc1cc(NC(=O)CSc2nc3ccsc3c(=O)n2CCCCC(=O)O)no1 | inactive | – |
| O=C(c1cccc(F)c1)N1CCC2(CCCN(Cc3cc(C(F)(F)F)cc(C(F)(F)F)c3)C2)CC1 | inactive | – |
| O=C(Cc1ccccc1)NC1CCN(S(=O)(=O)c2ccc(C(=O)O)cc2)CC1 | inactive | – |
| N#C/C(=C\c1cc(Cl)cc(Cl)c1O)C(=O)NC1CCCCC1 | 5.01 µM (active) | – |
| Cc1[nH]nc2nc(SCC(=O)NCC3CCCO3)n(-c3ccc(Br)cc3)c(=N)c12 (centres undefined) | 10 µM (active) | – |
| C[N@+]1(CCC(=O)c2ccccc2)CC[C@H]2CC[C@H](C2)C1 | – | -19% [at 11.4 µM] |
| Cc1ccc(CSc2nc3c(c(SCC(=O)O)n2)CCCC3)cc1 | inactive | – |
| Cc1ccc(NC(=O)CCC(=O)c2ccc(F)cc2)cc1Cl | 6.31 µM (active) | – |
| O=C(O)CNCCc1ccccc1 | – | -1.5% [at 11.4 µM] |
| O=C(c1ccncc1)N1CCC2(CC1)CN(c1cccc(-c3ccccc3)c1)C2 | 15.8 µM (active) | – |
| CN1CCN(c2ncc3nc(-c4ccc(Cl)cc4)c(=O)n(C4CC4)c3n2)CC1 | 15.8 µM (active) | – |
| CNC(=O)c1cc2c(cn1)[nH]c1ccccc12 | 0.0501 µM (active) | – |
| Cc1cc(-c2n[nH]c(=S)o2)c(C)n1-c1ccccc1 | 14.1 µM (active) | – |
| COCCNC(=O)c1cn(Cc2c(F)cccc2Cl)nn1 | inactive | – |
| CS(=O)(=O)Nc1cccc(-c2cncnc2-n2ccnc2)c1 | 15.8 µM (active) | – |
| CO[C@]1(NC(=O)C2SC(=C(C(N)=O)C(=O)O)S2)C(=O)N2C(C(=O)O)=C(CSc3nnnn3C)CS[C@H]21 (some centres undefined) | inactive | – |
| Cn1c(=O)n(-c2ccc(Cl)cc2)c(=O)c2c3c(sc21)COC(C)(C)C3 | 14.1 µM (active) | – |
| N#C/C(=C/c1cccc(C(F)(F)F)c1)c1nc(CCN2C(=O)c3ccccc3C2=O)cs1 | 12.6 µM (active) | – |
| CC(=O)c1[nH]c(C)c(C(C)=O)c1C | 0.708 µM (active) | – |
| O=C(Nc1ccnc(-c2cccnc2)n1)c1cccc(Cl)c1Cl | 0.562 µM (active) | – |

| SMILES | AC50 | activity, negative = inhibition |
| --- | --- | --- |
| O=c1cnc2cnc(Oc3cccc(Cl)c3)nc2n1Cc1ccc(F)cc1 | 15.8 µM (active) | – |
| Cc1nn(C)c(C)c1CNC(=O)c1cnn2c1NC(c1ccccc1)CC2C(F)(F)F (centres undefined) | inactive | – |
| C[C@@](O)(CNS(=O)(=O)c1ccccc1)c1ccccc1 | – | -17.4% [at 11.4 µM] |
| COc1ccc(NC(=O)C2(c3ccc(NC(=O)c4ccc(C)cc4)cc3)CCCC2)cc1 | inactive | – |
| CO[C@@H]1COC(=O)C/C=C\[C@H](C)COC(=O)[C@H](Cc2ccccc2)NC(=O)C/C=C\[C@H]1C | – | 4.04% [at 11.4 µM] |
| O=C1C=C(Nc2nc(C(=O)O)cc(=O)[nH]2)c2ccccc2C1=O | – | -15.8% [at 2.29 µM] |
| CCC(NC(=O)Nc1cc(OC)c(OC)c(OC)c1)(C(F)(F)F)C(F)(F)F | inactive | – |
| C[C@@]1(C(NC(=O)c2ccccc2)c2ccc(-c3ccccc3)cc2)C[C@H]1C1CCCCC1 (some centres undefined) | inactive | – |
| COCCn1c(=O)c(-c2ccc(Cl)cc2)nc2cnc(N(C)C)nc21 | 1 µM (active) | – |
| CC(C)CO/N=C1/C[C@@H](O)[C@@H](O)[C@@H]2[C@@H]3C(=O)N(Cc4ccc5c(c4)OCO5)C(=O)[C@H]3CC[C@@H]12 | – | -7.54% [at 11.4 µM] |
| CCOc1ccc(C(F)(F)F)cc1NC(C)=O | 0.1 µM (active) | – |
| CC(=O)N1CCc2cc(Br)cc(S(=O)(=O)N3CCN(C(=O)c4ccco4)CC3)c21 | inactive | – |
| CCNc1nc(NCC)nc(N(C)N)n1 | 0.708 µM (active) | – |
| OCCN(Cc1ccccc1)Cc1cccc(Cl)c1Cl | 5.62 µM (active) | – |
| CS(=O)(=O)Nc1cccc(-c2ccc3ncnc(Nc4ccc(F)cc4)c3c2)c1 | 0.794 µM (active) | – |
| C(=N\Nc1nc(Nc2ccccc2)nc(N2CCOCC2)n1)/c1c[nH]c2ccccc12 | 10 µM (active) | – |
| Oc1ccc(Cn2c(-c3ccc(O)cc3)nc3ccccc32)cc1 | – | -5.47% [at 11.4 µM] |
| Cc1oncc1C(=O)Nc1ccc(C(F)(F)F)cc1 | 0.0631 µM (active) | – |
| CNC(=S)N1N=C(c2ccc(OC)cc2)CC1c1ccc(N(C)C)cc1 (centres undefined) | 10 µM (active) | – |
| COc1ccc(C2/C(=C(/O)c3ccc(Cl)cc3)C(=O)C(=O)N2CCN2CCOCC2)c(OC)c1 (centres undefined) | inactive | – |
| Cc1oc(-c2cccc(Cl)c2)[n+]([O-])c1C | 4.47 µM (active) | – |
| COC(=O)c1ccc(NC(=O)Cn2nc(-c3ccncc3)nc2SCC(=O)Nc2nccs2)cc1 | 11.2 µM (active) | – |
| O=c1cnc2cnc(N3CCOCC3)nc2n1C[C@H]1CCCO1 | 10 µM (active) | – |
| Cc1cnc(CNc2ncncc2-c2ccccc2Cl)cn1 | 15.8 µM (active) | – |
| O=C(c1cc(-c2ccncc2)nc2ccccc12)N1CCN(c2ccc(N3CCOCC3)nn2)CC1 | inactive | – |

| SMILES | AC50 | activity, negative = inhibition |
| --- | --- | --- |
| CCc1c2c(nc3c(C(C)C)cccc13)-c1cccc(=O)n1C2 | 0.398 µM (active) | – |
| Cc1cc(C)cc(Oc2nn[nH]n2)c1 | inactive | – |
| C[C@@H](CCc1ccc(O)cc1)NCCc1ccc(O)c(O)c1 | inactive | – |
| O=C(O)[C@@H]1Cc2c([nH]c3ccccc23)[C@@H](CCCCO)N1 | – | -9.61% [at 2.29 µM] |
| CC1(C)C(=O)NC2=C1C(=O)C(=O)c1ccccc12 | 3.16 µM (active) | – |
| O=C(O)c1ccccc1OP(=O)(O)O | – | -1.68% [at 25.6 µM] |
| CC(=O)Nc1ccc(S(=O)(=O)NC(CC(=O)NCCC2=CCCCC2)C(C)C)cc1 (centres undefined) | inactive | – |
| O=C(O)c1ccc(CNCc2ccccc2)cc1 | – | -10.8% [at 11.4 µM] |
| COCCn1c(=O)c(-c2cc(F)cc(F)c2)nc2cnc(N3CCNCC3)nc21 | 6.31 µM (active) | – |
| COc1cccc2[nH]c3c(N4CC(C)CC(C)C4)ncnc3c12 (centres undefined) | 2 µM (active) | – |
| COc1cc2cc(CN(CCCO)S(=O)(=O)c3ccccc3Cl)c(=O)[nH]c2cc1OC | inactive | – |
| COc1ccc(C(=O)NCC(=O)OCc2cccc(Br)c2)cc1 | 6.31 µM (active) | – |
| COc1cc(OC)c2nc(C)c3c(c2c1)N(c1ccc(O)cc1)CC3 | 2.24 µM (active) | – |
| N#Cc1sc2nc(-c3cccs3)cc(-c3ccc(Cl)cc3)c2c1N | 1.26 µM (active) | – |
| Cc1ccc(NC(=S)/C(=C(\[O-])c2ccc(C)c([N+](=O)[O-])c2)[n+]2ccccc2)cc1C | 14.1 µM (active) | – |
| Nc1cc(-c2nn[nH]n2)ccc1F | inactive | – |
| CCn1ncc(/C=C/C(=O)NCc2cn(C)nc2C)c1C | inactive | – |
| Cc1cnc(CNc2ncncc2-c2ccccc2CN(C)C)cn1 | 12.6 µM (active) | – |
| O=C1CCCC=C1[C@@H](O)COCc1ccccc1 | – | -6.11% [at 11.4 µM] |
| Cc1nc2c(C)cccn2c1/C(O)=C1\C(=O)C(=O)N(CCN2CCOCC2)C1c1cccs1 (centres undefined) | inactive | – |
| COc1ccccc1NC(=O)CC1COc2ccccc2O1 (centres undefined) | 7.08 µM (active) | – |
| COc1ccc(CC(=O)Nc2ccc(-c3noc(-c4cccc(OC)c4)n3)cc2)cc1 | inactive | – |
| Cc1cnn(-c2cc(N/N=C/c3ccccc3)ncn2)c1 | 2 µM (active) | – |
| CCOC(=O)Cc1c(C)nc2c(C#N)c[nH]n2c1=O | inactive | – |
